Data on seven molecules can be found in PubChem BioAssay (EPA / NIEHS).

Assay [1] has as its target Bile acid receptor (Homo sapiens) (UniProt Q96RI1). Put plainly: ATG_IR1_CIS: Attagene CIS-FACTORIAL HepG2 Assay for human Nuclear Receptor Subfamily 1 Group H Member 4 (NR1H4), IR1 submotif (AID 2282946). Conditions: IR1 reporter transcription, actives raise or lower the signal. The essentials: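 Cells (human HepG2) carry transiently transfected cis-promoter reporter transcription units. Compounds are incubated 24 h, total RNA is reverse-transcribed and amplified, and labelled fragments are resolved by capillary electrophoresis. Curves use DMSO as baseline.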

Assay [2] is described as follows: ATG_GRE_CIS: Attagene CIS-FACTORIAL HepG2 Assay for human Glucocorticoid Response Elements (GRE) (AID 2282947). Conditions: HepG2 GRE cis-reporter, Attagene multiplex mRNA; actives raise or lower the signal. Put shortly:
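Assay uses human hepatoma HepG2 cells transfected with cis-promoter reporter units, exposed 24 h. mRNA from reporters detected by RT-PCR plus capillary electrophoresis; DMSO serves as negative control and baseline.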

Assay [3] can be described thus: ATG_ISRE_CIS: Attagene CIS-FACTORIAL HepG2 Assay for human Interferon Regulatory Factor 1 (IRF1) binding to an Interferon-Stimulated Response Element (ISRE) (AID 2282948). Conditions: HepG2 ISRE cis-reporter (Attagene), mRNA transcription readout; actives raise or lower the signal. The essentials: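 Quantitation relies on labelled RT-PCR fragments separated by capillary electrophoresis. Human HepG2 cells bearing cis-promoter reporter constructs were treated 24 h; DMSO served as baseline for bidirectional fitting.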

A short description of assay [4]: ATG_M_32_CIS: Attagene CIS-FACTORIAL HepG2 Assay for M32 Transcription Factor (Internal Marker) (AID 2282949).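 Also: background control marker of the multiplexed CIS panel rather than a real target.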 Conditions: HepG2 Attagene cis-factorial M32 reporter, mRNA; actives raise or lower the signal. The essentials:
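Internal background marker read-out: RT-PCR/capillary electrophoresis fluorescence of reporter transcripts from transiently transfected HepG2 cells after 24 h chemical exposure. Activity fitted bidirectionally relative to DMSO negative control.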

A short description of assay [5]: ATG_M_06_CIS: Attagene CIS-FACTORIAL HepG2 Assay for M06 Transcription Factor (Internal Marker) (AID 2282950). Conditions: HepG2 Attagene CIS-FACTORIAL M06 internal marker reporter; actives raise or lower the signal. Put shortly: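 Cells (HepG2, transiently carrying cis-driven reporter units) receive chemical for 24 h before RNA isolation. Reporter cDNA is PCR-amplified, FAM-labelled by primer extension, HpaI-digested and sized on a capillary analyser.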

Assay [6] has as its target Hypoxia-inducible factor 1-alpha (Homo sapiens) (UniProt Q16665). Briefly: ATG_HIF1a_CIS: Attagene CIS-FACTORIAL HepG2 Assay for human Hypoxia Inducible Factor 1 (HIF1A) (AID 2282951). Conditions: HepG2 Attagene cis-factorial HIF1a reporter transcription; actives raise or lower the signal. Put shortly:
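Measures endogenous transcription-factor activity through cis-regulated reporter mRNA in HepG2. Cells dosed 24 h; transcripts quantified by RT-PCR with 6-FAM-labelled products separated by capillary electrophoresis; DMSO serves as negative control.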

Assay [7] deals with Hepatocyte nuclear factor 6 (Homo sapiens) (UniProt Q9UBC0). Put plainly: ATG_HNF6_CIS: Attagene CIS-FACTORIAL HepG2 Assay for human Hepatocyte Nuclear Factor 6 (HNF6) (AID 2282952). Conditions: HepG2 Attagene cis-factorial HNF6 reporter transcription; actives raise or lower the signal. Put shortly: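 Transiently transfected HepG2 cells expressing cis-regulated reporter transcription units were exposed to chemical for 24 h in a 24-well format. Reporter transcript abundance was determined by fluorescence capillary electrophoresis.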
Hepatocyte nuclear factor 6 (Homo sapiens), sequence (Q9UBC0 whole entry, looked up): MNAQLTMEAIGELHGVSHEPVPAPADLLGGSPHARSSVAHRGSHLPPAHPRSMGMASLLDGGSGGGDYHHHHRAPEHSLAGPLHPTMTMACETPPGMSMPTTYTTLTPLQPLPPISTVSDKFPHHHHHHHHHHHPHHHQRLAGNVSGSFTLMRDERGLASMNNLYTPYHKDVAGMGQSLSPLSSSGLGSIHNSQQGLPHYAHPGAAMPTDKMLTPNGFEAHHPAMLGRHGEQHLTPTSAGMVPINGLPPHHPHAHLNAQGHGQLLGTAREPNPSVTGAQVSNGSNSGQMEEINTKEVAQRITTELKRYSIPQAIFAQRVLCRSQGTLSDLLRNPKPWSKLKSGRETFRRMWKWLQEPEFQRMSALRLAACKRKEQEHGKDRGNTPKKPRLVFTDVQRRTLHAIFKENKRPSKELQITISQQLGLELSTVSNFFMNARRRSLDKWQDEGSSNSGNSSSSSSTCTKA

For assay [8], the target named is Heat shock factor protein 1 (Homo sapiens) (UniProt Q00613). Put plainly: ATG_HSE_CIS: Attagene CIS-FACTORIAL HepG2 Assay for human Heat Shock Transcription Factor 1 (HSE) (AID 2282953). Conditions: HepG2 HSE cis-reporter, Attagene RNA transcription; actives raise or lower the signal. The essentials:
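Liver-derived HepG2 cells carry transiently introduced multiple reporter units governed by cis promoters. Reporter RNA measured 24 h post-dose through reverse transcription, PCR amplification, fluorescent labelling and capillary electrophoresis, normalised to DMSO.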

A short description of assay [9]: ATG_MRE_CIS: Attagene CIS-FACTORIAL HepG2 Assay for human Metal Responsive Element (MRE) (AID 2282954). Conditions: HepG2 MRE cis-reporter transcription, Attagene multiplex; actives raise or lower the signal. The essentials:
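After a 24 h chemical exposure, transiently transfected HepG2 cells yield RNA whose reporter sequences are amplified, FAM-labelled and sized by capillary electrophoresis. Curves are fitted bidirectionally relative to DMSO.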

Assay [10] is described as follows: ATG_PBREM_CIS: Attagene CIS-FACTORIAL HepG2 Assay for human Phenobarbital-responsive Enhancer Module (PBREM) (AID 2282955). Conditions: HepG2 PBREM cis-reporter, Attagene multiplexed transcription; actives raise or lower the signal. Put shortly:
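Fluorescence of labelled reporter cDNA fragments, resolved by capillary electrophoresis, gives mRNA induction in transfected HepG2 cells treated for 24 h; DMSO serves as negative control and baseline.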

The target in assay [11] is Paired box protein Pax-6 (Homo sapiens) (UniProt P26367). Briefly: ATG_Pax6_CIS: Attagene CIS-FACTORIAL HepG2 Assay for human Paired Box 6 (PAX6) (AID 2282956). Conditions: HepG2 CIS-FACTORIAL PAX6 reporter transcription, RNA readout; actives raise or lower the signal. The essentials: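 After twenty-four hours of chemical exposure, transfected HepG2 cells are harvested for RNA. Cis-promoter reporter transcripts are amplified, fluorescently labelled and sized by capillary electrophoresis, with gain and loss of signal scored against DMSO.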
Paired box protein Pax-6 (Homo sapiens), sequence (P26367 whole entry, looked up): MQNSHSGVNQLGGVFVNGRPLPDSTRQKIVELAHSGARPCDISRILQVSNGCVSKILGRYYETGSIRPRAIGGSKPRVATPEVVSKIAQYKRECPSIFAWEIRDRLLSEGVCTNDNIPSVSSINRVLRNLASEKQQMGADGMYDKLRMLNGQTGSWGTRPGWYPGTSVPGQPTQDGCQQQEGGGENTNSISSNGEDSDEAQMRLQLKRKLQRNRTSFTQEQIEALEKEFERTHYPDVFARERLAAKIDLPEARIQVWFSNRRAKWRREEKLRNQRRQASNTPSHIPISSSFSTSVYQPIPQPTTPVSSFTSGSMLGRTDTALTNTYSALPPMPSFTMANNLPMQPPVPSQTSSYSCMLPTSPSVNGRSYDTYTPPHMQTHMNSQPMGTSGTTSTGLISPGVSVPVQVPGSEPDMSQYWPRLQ

Assay [12] in a line: ATG_PXRE_CIS: Attagene CIS-FACTORIAL HepG2 Assay for human Pregnane X Receptor Element (PXRE) (AID 2282957). Conditions: HepG2 Attagene CIS-FACTORIAL PXRE reporter, mRNA; actives raise or lower the signal. Put shortly:
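Cis-element reporter mRNA in human hepatoma HepG2 cells is measured 24 h post-dosing by RT-PCR, primer-extension labeling and capillary electrophoresis; gain or loss of signal is fitted relative to DMSO.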

Assay [13] in a line: ATG_RORE_CIS: Attagene CIS-FACTORIAL HepG2 Assay for human RAR-related Orphan Receptor Element (RORE) (AID 2282959). Conditions: HepG2 Attagene cis-factorial RORE reporter, mRNA; actives raise or lower the signal. Put shortly: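 Cells were HepG2 carrying transfected cis-regulated reporter constructs, dosed for 24 hours. Total RNA was reverse-transcribed and reporter cDNA amplified, fluorescently labeled and sized by capillary electrophoresis. Activity was fitted bidirectionally relative to DMSO.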

Assay [14] in a line: ATG_Sox_CIS: Attagene CIS-FACTORIAL HepG2 Assay for human SRY-box transcription factor (SOX) (AID 2282960). Conditions: HepG2 Attagene cis-factorial SOX reporter, mRNA; actives raise or lower the signal. Put shortly: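 Transient MRTU transfection of HepG2; 24 h compound incubation; TriZol RNA, oligo(dT) RT, PCR, 6-FAM primer extension, HpaI cut, CE. Bidirectional fit, DMSO = baseline.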

The target in assay [15] is Transcription factor Sp1 (Homo sapiens) (UniProt P08047). Briefly: ATG_Sp1_CIS: Attagene CIS-FACTORIAL HepG2 Assay for human Specificity Protein 1 (Sp1) (AID 2282961). Conditions: HepG2 Sp1 cis-reporter transcription, actives raise or lower the signal. The essentials:
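Endogenous Sp1 activity was gauged in human liver HepG2 cells bearing transfected reporter units under a cis-regulating promoter. After 24 h dosing, reporter mRNA was quantified by RT-PCR with capillary electrophoresis, and activity fitted bidirectionally versus DMSO.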

A short description of assay [16]: ATG_SREBP_CIS: Attagene CIS-FACTORIAL HepG2 Assay for human Sterol Regulatory Element Binding (SREBP) (AID 2282962). Conditions: HepG2 Attagene cis-factorial SREBP reporter, mRNA; actives raise or lower the signal. The essentials:
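Twenty-four hours after chemical dosing of transfected HepG2 cultures, reporter RNA was converted to cDNA, amplified, end-labelled with 6-FAM and resolved by capillary electrophoresis. Responses were fitted relative to DMSO.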

Assay [17] in a line: ATG_TCF_b_cat_CIS: Attagene CIS-FACTORIAL HepG2 Assay for human T-Cell-Factor with beta-catenin (TCF/b-cat) (AID 2282965). Conditions: HepG2 TCF/beta-catenin cis-reporter transcription, actives raise or lower the signal. The essentials: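 Endogenous transcription factor activity is captured through cis-promoter reporter constructs transiently introduced into human HepG2 liver cells. Induced reporter mRNA is measured after 24 h and fitted bidirectionally relative to DMSO.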

Assay [18] in a line: ATG_PPRE_CIS: Attagene CIS-FACTORIAL HepG2 Assay for human Peroxisome Proliferator-activated Response Element (PPRE) (AID 2282958). Conditions: HepG2 PPRE cis-element reporter, Attagene transcription factor profiling; actives raise or lower the signal. The essentials:
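Cells are first transfected transiently with the multiplexed reporter library, then dosed for 24 h. Total RNA is reverse-transcribed, amplified, fluorescently end-labeled and HpaI-cut before capillary electrophoresis; activity is fitted bidirectionally against DMSO controls.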

Assay [19] concerns the target Signal transducer and activator of transcription 3 (Homo sapiens) (UniProt P40763). Put plainly: ATG_STAT3_CIS: Attagene CIS-FACTORIAL HepG2 Assay for human Signal Transducer and Activator of Transcription 3 (STAT3) (AID 2282963). Conditions: HepG2, Attagene cis-factorial STAT3 reporter transcription; actives raise or lower the signal. Put shortly:
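After a 24 h compound incubation, total RNA from MRTU-transfected HepG2 cells was converted to cDNA and reporter sequences PCR-amplified, labelled and profiled by capillary electrophoresis. Gain and loss of signal were referenced to DMSO.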

Assay [20] in a line: ATG_TA_CIS: Attagene CIS-FACTORIAL HepG2 Assay for human TA Basal Promoter (AID 2282964). Conditions: HepG2 Attagene CIS-factorial TA basal promoter reporter; actives raise or lower the signal. The essentials:
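Background internal-marker endpoint from a 52-component HepG2 cis-reporter panel. Cells treated 24 h; reporter transcripts quantified via RT-PCR and CE fluorescence against DMSO baseline.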

The source made the active and inactive calls. The calls were made as follows: active = hit-call score of the fitted dose curve at least 0.9, where 1 is the maximum; inactive = score below 0.9.

Signal transducer and activator of transcription 3 (Homo sapiens), sequence (P40763 whole entry, looked up): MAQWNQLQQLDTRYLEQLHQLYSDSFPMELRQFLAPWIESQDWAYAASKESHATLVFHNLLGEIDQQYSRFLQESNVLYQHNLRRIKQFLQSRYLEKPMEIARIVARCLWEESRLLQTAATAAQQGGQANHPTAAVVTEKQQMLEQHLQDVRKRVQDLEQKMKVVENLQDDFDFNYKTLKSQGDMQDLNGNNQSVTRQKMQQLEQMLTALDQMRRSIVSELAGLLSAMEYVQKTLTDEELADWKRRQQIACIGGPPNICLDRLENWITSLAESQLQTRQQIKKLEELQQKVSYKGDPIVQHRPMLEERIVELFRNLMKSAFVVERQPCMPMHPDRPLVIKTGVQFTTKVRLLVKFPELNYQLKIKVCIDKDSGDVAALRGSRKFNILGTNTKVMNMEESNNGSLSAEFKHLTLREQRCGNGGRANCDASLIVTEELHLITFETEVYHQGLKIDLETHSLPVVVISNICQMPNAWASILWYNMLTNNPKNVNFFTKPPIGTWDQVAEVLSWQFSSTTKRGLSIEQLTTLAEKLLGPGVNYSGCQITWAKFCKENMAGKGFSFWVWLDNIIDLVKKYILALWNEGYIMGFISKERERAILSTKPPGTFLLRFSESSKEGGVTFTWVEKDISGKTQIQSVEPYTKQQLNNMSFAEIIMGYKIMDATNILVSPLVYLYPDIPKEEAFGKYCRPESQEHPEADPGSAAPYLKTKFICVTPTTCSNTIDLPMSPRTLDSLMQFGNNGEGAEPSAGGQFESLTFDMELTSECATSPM
Hypoxia-inducible factor 1-alpha (Homo sapiens), sequence (Q16665 whole entry, looked up): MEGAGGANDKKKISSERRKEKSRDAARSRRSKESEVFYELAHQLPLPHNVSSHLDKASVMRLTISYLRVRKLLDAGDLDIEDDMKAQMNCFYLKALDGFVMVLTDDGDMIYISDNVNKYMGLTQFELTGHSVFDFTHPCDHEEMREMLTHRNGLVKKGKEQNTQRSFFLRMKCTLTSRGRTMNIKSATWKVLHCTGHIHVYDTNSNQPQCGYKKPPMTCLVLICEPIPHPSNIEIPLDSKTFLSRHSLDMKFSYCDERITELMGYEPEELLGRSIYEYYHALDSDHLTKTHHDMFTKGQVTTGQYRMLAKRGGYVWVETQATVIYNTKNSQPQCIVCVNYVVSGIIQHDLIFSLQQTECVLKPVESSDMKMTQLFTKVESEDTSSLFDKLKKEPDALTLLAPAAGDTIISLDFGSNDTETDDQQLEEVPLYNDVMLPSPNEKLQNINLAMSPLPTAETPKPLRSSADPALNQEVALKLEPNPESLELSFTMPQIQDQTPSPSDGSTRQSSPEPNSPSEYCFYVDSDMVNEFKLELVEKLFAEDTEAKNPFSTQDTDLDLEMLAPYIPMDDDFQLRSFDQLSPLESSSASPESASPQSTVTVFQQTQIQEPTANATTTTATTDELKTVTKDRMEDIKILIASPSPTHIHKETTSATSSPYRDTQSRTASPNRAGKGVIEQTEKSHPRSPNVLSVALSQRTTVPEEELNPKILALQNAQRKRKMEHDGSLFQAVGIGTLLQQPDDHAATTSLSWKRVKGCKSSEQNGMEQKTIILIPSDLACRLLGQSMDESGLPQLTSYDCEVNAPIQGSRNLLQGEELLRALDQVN
Heat shock factor protein 1 (Homo sapiens), sequence (Q00613 whole entry, looked up): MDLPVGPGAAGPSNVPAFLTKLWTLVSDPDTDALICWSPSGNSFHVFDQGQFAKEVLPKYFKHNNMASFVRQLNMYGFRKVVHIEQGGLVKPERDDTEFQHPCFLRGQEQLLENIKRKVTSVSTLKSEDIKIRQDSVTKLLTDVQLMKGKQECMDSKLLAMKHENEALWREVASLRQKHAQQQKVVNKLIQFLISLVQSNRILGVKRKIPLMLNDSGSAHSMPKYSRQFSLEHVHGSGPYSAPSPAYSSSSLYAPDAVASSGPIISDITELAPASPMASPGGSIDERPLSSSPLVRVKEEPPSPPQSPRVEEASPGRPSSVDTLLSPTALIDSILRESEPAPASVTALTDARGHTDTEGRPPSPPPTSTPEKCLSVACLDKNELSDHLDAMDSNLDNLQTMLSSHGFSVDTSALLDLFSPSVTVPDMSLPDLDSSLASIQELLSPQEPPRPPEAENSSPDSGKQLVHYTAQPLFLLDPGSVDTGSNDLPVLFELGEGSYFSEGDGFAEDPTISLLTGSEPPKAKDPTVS
Bile acid receptor (Homo sapiens), sequence (Q96RI1 whole entry, looked up, the tested form may be a part): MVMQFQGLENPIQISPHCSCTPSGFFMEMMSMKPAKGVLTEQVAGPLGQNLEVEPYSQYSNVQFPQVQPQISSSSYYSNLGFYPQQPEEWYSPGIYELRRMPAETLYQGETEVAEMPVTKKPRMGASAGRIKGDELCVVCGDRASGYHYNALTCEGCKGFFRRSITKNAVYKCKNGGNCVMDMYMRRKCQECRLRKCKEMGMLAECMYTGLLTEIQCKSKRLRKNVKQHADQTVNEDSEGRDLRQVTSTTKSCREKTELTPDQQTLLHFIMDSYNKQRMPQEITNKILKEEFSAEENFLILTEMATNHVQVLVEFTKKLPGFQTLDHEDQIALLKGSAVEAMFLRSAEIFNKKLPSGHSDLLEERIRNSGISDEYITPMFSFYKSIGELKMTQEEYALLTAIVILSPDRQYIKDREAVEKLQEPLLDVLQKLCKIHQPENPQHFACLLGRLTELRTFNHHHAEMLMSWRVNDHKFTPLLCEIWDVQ
Transcription factor Sp1 (Homo sapiens), sequence (P08047 whole entry, looked up): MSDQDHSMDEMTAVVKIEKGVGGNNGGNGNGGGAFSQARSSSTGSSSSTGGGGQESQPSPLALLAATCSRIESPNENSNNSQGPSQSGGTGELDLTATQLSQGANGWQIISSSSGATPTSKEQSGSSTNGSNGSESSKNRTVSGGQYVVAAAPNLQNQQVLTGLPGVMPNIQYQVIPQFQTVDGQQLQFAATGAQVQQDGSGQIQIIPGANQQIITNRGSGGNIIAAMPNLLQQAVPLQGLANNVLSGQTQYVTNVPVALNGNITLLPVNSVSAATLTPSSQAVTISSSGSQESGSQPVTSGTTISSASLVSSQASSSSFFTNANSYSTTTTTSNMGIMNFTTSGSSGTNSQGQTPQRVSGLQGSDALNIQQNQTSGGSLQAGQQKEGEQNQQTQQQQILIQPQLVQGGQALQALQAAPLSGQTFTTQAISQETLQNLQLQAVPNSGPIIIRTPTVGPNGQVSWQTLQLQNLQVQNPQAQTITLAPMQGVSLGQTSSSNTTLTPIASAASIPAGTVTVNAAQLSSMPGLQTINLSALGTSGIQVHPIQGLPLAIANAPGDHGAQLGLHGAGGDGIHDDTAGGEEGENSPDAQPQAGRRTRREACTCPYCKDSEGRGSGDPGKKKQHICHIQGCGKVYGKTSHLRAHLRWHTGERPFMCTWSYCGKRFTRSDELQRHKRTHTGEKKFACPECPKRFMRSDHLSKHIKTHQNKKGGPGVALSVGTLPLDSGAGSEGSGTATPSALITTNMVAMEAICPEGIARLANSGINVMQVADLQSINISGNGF

As for `N#Cc1ccc(CC(=NNC(=O)Nc2ccc(OC(F)(F)F)cc2)c2cccc(C(F)(F)F)c2)cc1`, the outcome in [1], in assay [2], in [3], in assay [4], in [5] and in [6] was inactive. Also, the call in assay [7], in [8], in assay [9], in assay [10], in [11] and in assay [12] was inactive. The result in assay [13], in [14], in [15], in assay [16] and in [17] was inactive.
As to `CC(C)OP(=O)(CP(=O)(OC(C)C)OC(C)C)OC(C)C`, the call in [1], in assay [2], in assay [3], in assay [4], in assay [5] and in [6] was inactive. Moreover, the outcome in assay [7], in assay [8], in [9], in assay [10], in [11] and in assay [18] was inactive. The outcome in [13], in assay [14], in assay [15], in [16], in assay [19] and in [20] was inactive. Moreover, the call in [17] was inactive. Further, the AC50 in assay [12] was 7.59 µM (active).
In the case of `CC1(C)CCC(C)(C)c2cc(C(=O)Nc3ccc(C(=O)O)cc3)ccc21`, the half-maximal activity concentration (AC50) in assay [1] is 4.75 µM (active); in assay [3] it was 100 µM (active); in [6], 55.1 µM (active); in [8] it was 157 µM (active); in [9] it was 74.5 µM (active); in assay [11], 85 µM (active). The AC50 in [12] was 53.9 µM (active); in assay [18], 43.7 µM (active); in assay [13] it was 32.7 µM (active); in [20], 27.7 µM (active); in assay [17], 48.2 µM (active). Further, the call in assay [2], in assay [4], in [5], in [7], in assay [10] and in assay [14] was inactive. Moreover, the molecule was called inactive in assay [15], in assay [16] and in assay [19].
Turning to `CC(CCO)CCCC(C)(C)O` (stereo not drawn), the result in assay [1], in assay [2], in assay [3], in assay [4], in [5] and in [6] was inactive. Also, the molecule was classed as inactive in assay [7], in assay [8], in assay [9], in assay [10], in assay [12] and in [18]. Further, the result in assay [13], in assay [14], in assay [15], in assay [16], in [19] and in [20] was inactive. In addition, the result in [17] was inactive.
On to `CN(C)CCOCCN(C)C`, for which the result in [1], in [2], in [3], in assay [4], in assay [5] and in assay [6] was inactive. Further, the molecule was called inactive in assay [7], in [8], in assay [9], in [11], in assay [12] and in assay [18]. The molecule was called inactive in [13], in assay [14], in assay [15], in assay [16], in [19] and in [20]. Moreover, the molecule was classed as inactive in [17].
On to `CCC(O)CO` (stereo not drawn), for which the result in assay [1], in [2], in [3], in assay [4], in [5] and in assay [6] was inactive. The molecule was called inactive in [7], in assay [8], in assay [9], in assay [10], in [11] and in [14]. The result in assay [15], in assay [16], in assay [19], in assay [20] and in assay [17] was inactive. In addition, the AC50 in [12] was 0.0826 µM (active).
As for `CC(=O)OCCC(C)CC(C)(C)C` (stereo not drawn), the outcome in [1], in [2], in [3], in assay [4], in assay [5] and in assay [6] was inactive. Also, the molecule was classed as inactive in assay [7], in assay [8], in assay [9], in assay [10], in assay [11] and in assay [12]. Besides, the molecule was classed as inactive in assay [18], in assay [13], in assay [14], in assay [15], in assay [16] and in assay [19]. The call in assay [20] and in assay [17] was inactive.

As usually defined, the AC50 is the concentration giving half of the maximal activity seen.
